# Measured values published in PubChem BioAssay AID602314 (ICCB-Longwood Screening Facility, Harvard Medical School, 2012).
# Hit rate of the full screen: of about 84,000 compounds, about 110 (0.13%) were called active. This is one part of a sample in which actives are shown more often than they occur. Cut-off read from the data, not from the text of the source: active = inhibition above about 30% (passing the limit was not always enough); inactive = the rest.
# System: MgrA (MarR family transcriptional regulator), Staphylococcus aureus Newman
# Experiment: modulators of MgrA DNA binding – biochemical, S. aureus Newman, fluorescence polarization, primary screen (AID 602314);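 note: 0% = protein plus DNA without compound and 100% = DNA alone without protein; higher means less MgrA bound to DNA so lower polarization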
# Settings: hits give high values, concentration not given here
row,Structure (SMILES),inhibition
1,COc1cccc(N2C(=O)/C(=C/c3ccsc3)C(=O)NC2=S)c1,18.1% (inactive)
2,O=C1CC(c2cccc(Br)c2)c2c(c3ccccc3oc2=O)O1 (stereo not given),13.6% (inactive)
3,CCN1C(=O)/C(=C/C=C/c2ccco2)C(=O)NC1=S,66.7% (active)
4,CCN(CC)P1(=S)OC(C)(C)CC1(C)O (stereo not given),0.3% (inactive)
5,NC1=C(C(=O)OCc2ccccc2)C2(C(=O)Nc3ccc(Br)cc32)c2c(c3ccccc3oc2=O)O1 (stereo not given),-0.3% (inactive)
6,O=C1NC(=O)C(C2(C3C(=O)NC(=O)NC3=O)C(=O)Nc3ccccc32)C(=O)N1,1.5% (inactive)
7,O=C1CSC(c2ccccc2)c2c(-c3ccccc3)nn(-c3ccccc3)c2N1 (stereo not given),-0.55% (inactive)
8,Cn1c([O-])c([N+](C)(C)C)c(=O)n(C)c1=O,0.5% (inactive)
9,CN1CCc2c(c(S)[nH]c(=S)c2C#N)C1,77.6% (active)
10,CCn1cc(C=C(C#N)C#N)c2ccccc21,-2.65% (inactive)
